Among all 1,100 compounds or so, about 940 (85%) were called active.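 How the source made its calls: active means inhibition exceeding 3 SD of buffer-only control wells (cut at about 26% in these data); inactive means the rest.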 So high a share suggests a set chosen from earlier hits. These entries were drawn from the full list.
Assay: carbachol calcium response changes in non-induced cells, primary screen, counter-screen for RGS4 activator project, cell-based, HEK293 M3R, non-induced RGS4, Fluo-4 calcium (AID 602283);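 further: percent drop in integrated peak-minus-baseline over baseline Fluo4 ratio after carbachol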
Conditions: HEK293 M3R non-induced RGS4, Fluo4 calcium flux; at 10 µM; hits give high values; after carbachol challenge at its EC90

Structure (SMILES)	inhibition
CC(C)Oc1cccc(C(=O)C2CCCN(C3CCOCC3)C2)c1 (configuration not stated)	83.8% (active)
C=CC12CN(C)[C@@H]3C4CO[C@H](C[C@H]41)[C@]1(C(=O)Nc4ccccc41)[C@@H]32 (some centres not stated)	83.8% (active)
